IL-1B inflam inh: inhibitors of inflammasome signaling (IL-1 beta secretion); THP-1 LPS/ATP IL-1B secretion, AlphaLISA, 16 h; stronger effect = lower value; activity change, % at 57.5 µM; actives 4.7% (n = 360,000); AID 743279; in the data active means activity change below about -50%; inconclusive means mostly about -30% to -49%
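THP-1 cells pretreated 1 hr with compounds (up to 57.5 uM final), then stimulated with LPS (250 ng/mL final) plus ATP (1.25 mM final); secreted IL-1B measured by AlphaLISA after 16 hr, decreased signal indicating inhibition.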
TDP1 cell noCPT: qHTS for Inhibitors of human tyrosyl-DNA phosphodiesterase 1 (TDP1): qHTS in cells in absence of CPT | DT40 Tdp1-/- hTDP1 cells, no CPT, ATP luminescence, 48 h | Potency, µM (top dose mostly 46.2 µM), most hits filed as inhibitors | actives 15% (n = 420,000) | AID 686978, 2013; further: nearly all actives have a fitted effect of over 55% in size
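Compound effects on proliferation are scored in DT40 Tdp1-/-;hTDP1 cells in the absence of CPT. ATP levels (CellTiter-Glo luminescence) are recorded after a ≥48 hr, 37 °C incubation.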
HT1080-NT tox: kills 2HG-producing HT-1080-NT fibrosarcoma cells | HT-1080-NT fibrosarcoma viability, CellTiter-Glo ATP luminescence, 48 h | Potency, µM (top dose mostly 46.1 µM), most hits filed as cytotoxic | actives 1.6% (n = 360,000) | AID 686970;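 further: NT is the 2HG producing partner of a matched IDH1 knockdown line; nearly all actives have a fitted effect of over 55% in size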
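750 cells/well, RPMI + 5% FBS; 2 h settle, compound pin-transfer, 48 h at 37 degrees C. CellTiter-Glo 10 min RT, luminescence. Normalized to DMSO and media-only wells.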
HT1080 IDH1KD tx: toxicity to HT-1080 IDH1 knockdown cells (counter line); HT-1080 IDH1 knockdown viability, ATP luminescence, 48 h; Potency, µM (doses to about 46.1 µM), actives largely listed as cytotoxic; actives 2% (n = 360,000)
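Using the IDH1-knockdown HT-1080 line run in the same batch and compound series as the NT line, viability after 48 h at 37 °C was determined by CellTiter-Glo luminescence and expressed as % activity.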
TDP1 cell CPT: DT40-hTDP1 cell growth loss with CPT | actives 12% (n = 420,000) | AID 686979 | Potency, µM (doses to about 46.2 µM), most hits filed as inhibitors | chicken DT40 Tdp1-/-;hTDP1 cells + 20 nM CPT, ATP luminescence, 48 h; further: nearly all actives have a fitted effect of over 55% in size
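Cell growth measured by CellTiter-Glo luminescence after a minimum 48 h, 37 C compound exposure with 20 nM CPT in Tdp1-knockout DT40 cells stably expressing hTDP1, seeded 400/well; qHTS titration format.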
Hits are given with their value; - = inactive; ? = inconclusive; . = no result shown; [ ] = dose if it differs, or a comment. Shown are actives, neighbours in structure and some others; about 19% of the full set was active somewhere. Unless noted, the call rests on the fitted dose curve; in most records, active means well fitted curve in the direction sought with a large enough effect; inconclusive means small, poorly fitted or top-dose-only effect, or another doubt; inactive means no such curve, though single readings can be large; an effect the other way counts as inactive or inconclusive.

SMILES | IL-1B inflam inh | TDP1 cell noCPT | HT1080-NT tox | HT1080 IDH1KD tx | TDP1 cell CPT
C=CCc1ccccc1OCCSc1nc(-c2ccccc2F)nc2cc(=O)[nH]n12 | . | 21µM | . | . | 16µM
CCC(C)(C)n1nnnc1C(c1ccc(C)cc1)N1CCCC1 (stereo not given) | - | - | - | - | -
Cc1ccc(-c2nn(-c3cccc(F)c3)cc2CN2CCN(c3ccccn3)CC2)o1 | - | 23µM | - | - | ?
CC(C)(C)OC(=O)NCCCCCNC(=O)c1[nH]cnc1C(=O)Nc1cc(Br)ccc1F | - | 5.8µM | - | - | 12µM
O=C(Nc1ccc(Cl)c(Cl)c1)C1CCCCC1 | - | ? | - | - | ?
CCCCC[n+]1cccc2c3ccccc3ccc21 | -77 | 0.0073µM | ? | 9.2µM | 0.52µM
O=[N+]([O-])c1cc([N+](=O)[O-])c2nonc2c1Nc1ccc(O)cc1 | - | 21µM | - | - | ?
CCOc1ccc(C(=O)C(C)OC(=O)c2nc(Cl)ccc2Cl)cc1 (stereo not given) | - | - | - | - | ?
CCOc1ccc(-n2cc(-c3ccccc3)c3c(Nc4cccc(F)c4)ncnc32)cc1 | . | - | . | . | -
CC(=O)NC(CC(C)C)C(=O)NC(Cc1ccccc1)C(N)=O (stereo not given) | - | - | - | - | -
O=C(c1ccc(S(=O)(=O)Cc2ccccc2Cl)c([N+](=O)[O-])c1)N1CCN(c2ccccn2)CC1 | -103 | 7.3µM | ? | ? | 3.7µM
COc1ccc2c(CNCCc3cccs3)c(C(=O)O)n(Cc3ccccc3C)c2c1 | . | 5.17µM | . | . | 8.2µM
O=[N+]([O-])c1ccccc1Oc1ccc(S(=O)(=O)N2CCOCC2)cc1 | - | 21µM | -[9.24 µM] | - | ?
CC(=O)[C@H](CC(C)C)NC(=O)[C@@H](CC(C)C)NC(=O)[C@H](CC(C)C)NC(=O)OCc1ccccc1 | . | 0.19µM | . | . | 0.15µM
O=C(O)c1cccc(NC(=O)c2cccc(S(=O)(=O)N3CCc4ccccc43)c2)c1 | - | - | - | - | -
O=C(Nc1cccc([N+](=O)[O-])c1)c1ccc2ccccc2c1O | -63 | 15µM | ? | ? | 23µM
CN(N=O)c1ccc2c(c1)Cc1ccccc1-2 | . | ? | . | . | -
CCC(C)Sc1cc(-c2nc3cc(C)ccn3c2NC2CCCCC2)ccc1OC (stereo not given) | -80.7 | 20.6µM | 20.6µM | ? | 20.6µM
O=C(CN1CCN(S(=O)(=O)c2ccc(F)c(Cl)c2)CC1)N1CCc2ccccc21 | - | ? | - | - | ?
CC(C)N1CC2(CC(c3ccccc3F)=NO2)CN1C(=O)c1ccc(C(C)(C)C)cc1 (stereo not given) | - | 10µM | - | - | 23µM
O=C(COC(=O)CNS(=O)(=O)c1ccc(F)c(F)c1F)Nc1ccc(OC(F)F)cc1 | - | - | - | - | -
O=C(COC(=O)c1ccc(O)cc1)Nc1ccccc1[N+](=O)[O-] | - | - | - | - | -
CC(CNC(=O)c1ccc(-c2ccccc2)cc1)CN(C)C (stereo not given) | - | - | - | - | -
O=C(N/N=C/c1ccc(O)cc1)c1ccc(COc2cc(Cl)ccc2Cl)o1 | - | ? | ? | ? | ?
O=C1c2ccccc2-c2c1c1ccccc1c(=O)n2CCO | . | 7.31µM | - | ? | 6.51µM
SMILES | IL-1B inflam inh | TDP1 cell noCPT | HT1080-NT tox | HT1080 IDH1KD tx | TDP1 cell CPT
O=C(NCc1cccc(C(F)(F)F)c1)c1ccc2nc([C@@H]3O[C@H](CO)[C@@H](O)[C@H]3O)[nH]c2c1 | - | - | - | - | -
COc1ccccc1N1CCN(C(CNC(=O)C(=O)NCc2ccc(F)cc2)c2cccnc2)CC1 (stereo not given) | . | 5.8µM | . | . | 8.2µM
Cc1ccc(Sc2c(C)[nH]n(C(C)(C)C)c2=O)cc1 | - | - | - | - | -
CCn1c2ccccc2c2cc(CN3CCN(Cc4cc(OC)c(O)c(OC)c4)CC3)ccc21 | . | 10µM | . | . | 10µM
O=C(NCc1ncc(C(F)(F)F)cc1Cl)Nc1ccccc1 | - | - | - | - | -
Cc1ccc(NC(=O)c2cn3c4c(ccc(Cl)c4c2=O)OC(C)C3)c(C)c1 (stereo not given) | . | - | . | . | -
CC(C)N(C(=O)[C@H]1CC(CC(=O)NCc2cccc(C(F)(F)F)c2)C(=O)N2CCc3c([nH]c4ccccc34)[C@]12C)C(C)C (stereo not given in full) | ? | 23µM | - | - | 18µM
O=C(O)c1sccc1Oc1ccc(NS(=O)(=O)c2ccc(Cl)cc2)cc1 | - | - | - | - | -
COc1ccc2[nH]c(=O)c(CN(C(=O)c3cccnc3)c3ccccc3C)cc2c1 | - | - | - | - | -
CCc1ccccc1NC(=O)CSc1nc2ncccc2o1 | . | - | . | . | -
CO/N=C(/C(=O)NC1C(=O)N2C(C(=O)O)=C(CSc3nc(=O)c(O)nn3C)CSC12)c1csc(N)n1 (stereo not given) | . | ? | . | . | -
CCn1c(SCC(=O)Nc2ccc(OC)cc2OC)nc2nc3c(cc2c1=O)COC(C)(C)C3 | ? | ? | - | - | -
Cc1cc(Nc2cccc([N+](=O)[O-])c2)c2ccccc2n1 | - | ? | - | ? | ?
CN(c1cccc(NC(=O)c2ccc(N(C)S(=O)(=O)c3ccccc3)cc2)c1)S(C)(=O)=O | - | ? | - | ? | 20.6µM
CCc1ccc(Nc2n[n+](-c3ccccc3)c(-c3ccc(OCc4ccccc4)cc3)s2)cc1 | - | 5.17µM | - | ? | 4.61µM
O=S(=O)(NCc1ccccc1)c1cccs1 | - | - | - | - | 0.082µM
Cc1ccc(SCCCCN2C(=O)NC(C)(C)C2=O)cc1 | - | - | - | -[9.24 µM] | -
O=C(Nc1cccc(-c2ccc(N3CCOCC3)nn2)c1)c1ccc(F)cc1F | - | - | - | - | -
C[C@@H]1CN([C@@H](C)CO)C(=O)Cc2cc(NC(=O)Nc3ccc(C(F)(F)F)cc3)ccc2O[C@@H]1CN(C)S(=O)(=O)c1ccc(Cl)cc1 | ? | 15µM | ? | 23µM | ?
Cc1ccc(-c2cc(C(=O)OCn3nnc4ccccc4c3=O)c3ccccc3n2)cc1 | - | - | - | - | -
COc1ccc(C(C)(NC(C)=O)c2nc(-c3cccc(C#N)c3)cs2)cc1 (stereo not given) | - | 16.4µM | - | - | 14.6µM
COc1ccc(CCNc2nc(-c3ccccn3)cs2)cc1OC | - | 11.6µM | ? | - | 16.4µM
COc1ccc(-c2cc3nc(C)n(N)c(=O)c3s2)cc1 | - | 5.8µM | 4.11µM | 5.8µM | 5.8µM
COC(=O)Cc1ccc(NC(=S)N2CCN(CCO)CC2)cc1 | - | - | - | - | -
O=C(Nc1ccccc1)Nc1ccc(Oc2cccnc2)nc1 | - | 16.4µM | - | - | ?
SMILES | IL-1B inflam inh | TDP1 cell noCPT | HT1080-NT tox | HT1080 IDH1KD tx | TDP1 cell CPT
COc1ccc(N2C(=O)/C(=C\c3ccco3)N=C2SCC(=O)N(C(C)C)C(C)C)cc1Cl | - | 16.4µM | - | - | 16.4µM
O=C1/C(=C/c2ccccc2)CN(C(=O)CCN2CCOCC2)C/C1=C\c1ccccc1 | -101.4 | 1.84µM | ? | ? | 1.64µM
C=C[C@@H]1c2cc(C)ccc2N(S(=O)(=O)c2ccc(C)cc2)[C@H](c2ccccc2)C1(C#N)C#N | - | 10µM | - | - | 7.9µM
CCOc1ccc(/C=N/NC(=O)c2nnn(-c3nonc3N)c2CN2CCC(C)CC2)cc1 | - | ? | - | - | -
COc1cccc(NC(=O)c2cnc(NS(=O)(=O)c3ccccc3)nc2)c1 | - | ? | - | - | ?
COc1cccc(CNC(=O)c2cc(S(=O)(=O)N3CCOCC3)cn2C)c1 | ? | - | - | - | 21µM

High-throughput results deposited in PubChem by National Center for Advancing Translational Sciences (NCATS).
